Source: PubChem (National Center for Advancing Translational Sciences (NCATS))
IDH1 R132H inh: qHTS for Inhibitors of mutant isocitrate dehydrogenase 1 (IDH1): qHTS. Isocitrate dehydrogenase [NADP] cytoplasmic (Homo sapiens), O75874. Potency, µM (highest dose often 76.6 µM), actives largely listed as inhibitors. 390,000 tested, 0.093% active. IDH1-R132H enzyme, NADPH consumption, diaphorase/resazurin fluorescence; note: nearly all actives have a fitted effect of over 65% in size
Target sequence (O75874 whole entry R132H, stated change not applied): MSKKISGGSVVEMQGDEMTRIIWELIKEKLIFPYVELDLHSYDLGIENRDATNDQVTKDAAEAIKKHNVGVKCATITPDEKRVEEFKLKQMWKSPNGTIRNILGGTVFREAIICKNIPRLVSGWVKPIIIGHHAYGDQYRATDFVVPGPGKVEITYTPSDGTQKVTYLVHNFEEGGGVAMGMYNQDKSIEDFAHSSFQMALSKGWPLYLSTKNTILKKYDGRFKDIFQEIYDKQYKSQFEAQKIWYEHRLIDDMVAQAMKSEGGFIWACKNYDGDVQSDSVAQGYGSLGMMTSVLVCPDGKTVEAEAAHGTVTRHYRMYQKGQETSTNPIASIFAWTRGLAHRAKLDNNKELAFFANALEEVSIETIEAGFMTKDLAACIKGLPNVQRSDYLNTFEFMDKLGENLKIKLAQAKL
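IDH1-R132H (0.5 ug/mL dispensed) in pH 7.5 Tris buffer was preincubated 30 min with compound, then given a substrate mix of 0.016 mM NADPH and 2 mM alpha-KG for 80 min at room temperature; remaining NADPH was read by diaphorase/resazurin fluorescence.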
DRD3 agonist: qHTS of D3 Dopamine Receptor Agonist: qHTS; D3R DiscoveRx beta-arrestin cells, luminescence, 90 min; max activation, %; D(3) dopamine receptor (Homo sapiens), P35462; 410,000 tested, 0.58% active; in the data active = max activation above about 30%
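Agonist mode: compounds and dopamine controls were applied to plated cells for 90 min at 37 degrees C after an overnight attachment at 1500 cells/well. Luminescent read-out followed 30 - 60 minutes at room temperature with DiscoveRx detection reagent.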
B2AR arrestin: qHTS assay of beta-arrestin-biased ligands of beta2-adrenergic receptor | beta-arrestin recruitment to beta2AR, cell-based reporter | Potency, µM (top dose mostly 46.1 µM), usual class: activators | 330,000 tested, 0.02% active | AID 492947, 2010; note: nearly all actives have a fitted effect of over 65% in size
D3 antag: qHTS of D3 Dopamine Receptor Antagonist: qHTS; max response, negative = inhibition, %; D3R cells, DiscoveRx beta-arrestin luminescence, antagonist mode; stronger effect = lower value; 360,000 tested, 2.5% active; in the data active = max response below about -50%; inconclusive = no clear call, values can overlap the other calls
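Cells plated overnight at 1500 cells/well, then exposed to library compounds with dopamine controls for 90 minutes at 37 degrees C. DiscoveRx reagent added for 30–60 minutes at room temperature; luminescence read, quantitative HTS format.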
a7 integrin act: qHTS for Activators of Integrin-Mediated Alleviation for Muscular Dystrophy. AID 624291, 2012. Potency, µM (titrated, usually from 38.3 µM), usual class: activators. alpha7betagal myoblasts, beta-gal FDG fluorescence, 48 h. 350,000 tested, 0.064% active; note: nearly all actives have a fitted effect of over 60% in size
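alpha7betagal+/- myoblasts (passage 13, 250/well) treated 48 h at 37C with compounds at 1:260 dilution of DMSO stock. Lysed, then beta-galactosidase activity read as FDG fluorescence (ex 480/em 540) after 30 min, with pre-read for autofluorescence.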
Of the large screens only hits and unclear results are named; the others gave an inactive call; ! = not confirmed by another sample. Compounds with a hit are over-represented: about 2.9% of the library has one in this group of screens. Unless noted, calls come from the whole dose curve; as a rule, active = well fitted curve in the direction sought with a large enough effect; inconclusive = small, poorly fitted or top-dose-only effect, or another doubt; inactive = no such curve, though single readings can be large; an effect the other way counts as inactive or inconclusive.

COC(=O)c1sccc1NC(=O)c1cc(C)on1	D3 antag -53
C=C1C(=C/C=C2\CCC[C@]3(C)[C@@H]([C@H](C)/C=C/[C@H](C)C(C)C)CC[C@@H]23)C[C@@H](O)C[C@@H]1O	none (no result: IDH1 R132H inh, B2AR arrestin, D3 antag, a7 integrin act)
COc1ccccc1N1CCN(C(=O)c2cc3c(=O)oc4ccccc4c3s2)CC1	none (no result: B2AR arrestin, D3 antag, a7 integrin act)
O=C1/C(=C/c2cccnc2)CC/C1=C\c1cccnc1	none
CCCCN(CCCC)S(=O)(=O)c1ccc(C(=O)Nc2nnc(CSC)o2)cc1	D3 antag -113
C/C=C(\C)CN1CCN(c2cccc(C)c2C)CC1	D3 antag -88
O=C(CBr)N1CCc2ccccc2C(c2ccccc2)C1 (configuration not stated)	none
O=C(Cn1cnc2ccccc21)Nc1cccc([N+](=O)[O-])c1	none
c1cc(CNC2C3CC4CC(C3)CC2C4)ccn1 (configuration not stated)	D3 antag -57
OC(CSc1ccccc1)CN1CCN(c2cccc(Cl)c2)CC1 (configuration not stated)	D3 antag -85.1 (no result: B2AR arrestin)
O=C(C1CCCCN1S(=O)(=O)c1ccccc1[N+](=O)[O-])N1CCCCC1 (configuration not stated)	none
O=C(c1ccco1)N1CCN(C/C=C/c2ccccc2)CC1	D3 antag -108.7
Cc1cccc(OCC(=O)OCc2cc(=O)n3nc(-c4cccs4)sc3n2)c1	none (no result: B2AR arrestin, D3 antag, a7 integrin act)
CCCCNc1c(-c2ccc(SC(C)CC)cc2)nc2ccc(Cl)cn12 (configuration not stated)	none (no result: IDH1 R132H inh, B2AR arrestin, a7 integrin act)
CCN1CCN(c2ccc(NC(=O)c3ccc([N+](=O)[O-])o3)cc2Cl)CC1	D3 antag -72.0
CCOC(=O)C1CCCN(S(=O)(=O)c2csc(C(N)=O)c2)C1 (configuration not stated)	none (no result: B2AR arrestin, D3 antag, a7 integrin act)
CCOc1ccc(N2CC(NC(=O)c3ccc(S(=O)(=O)N4CCCCC4)cc3)CC2=O)cc1 (configuration not stated)	none (no result: B2AR arrestin, D3 antag, a7 integrin act)
COc1ccc2c(c1)O[C@H](c1ccc3c(c1)OCO3)[C@@H](OC(=O)N[C@H]1CCCc3ccccc31)C2=O	DRD3 agonist 54
CC(CNC(=O)c1nnc(Cc2ccc(F)cc2)o1)c1ccccc1 (configuration not stated)	none (no result: B2AR arrestin, D3 antag, a7 integrin act)
COCCNC(=O)C12CC3CC(C1)CC(c1ccccc1)(C3)C2	none
CC(C)N(Cc1nc(-c2ccc(Cl)cc2)no1)C(=O)c1ccco1	none (no result: B2AR arrestin, D3 antag, a7 integrin act)
Cc1onc(-c2ccccc2Cl)c1C(=O)N1CCCCCC1	none
Cc1cccc(/C=N\NC(=O)c2csnn2)c1	D3 antag -91
O=S(=O)(c1ccc(Cl)s1)N1CCN(Cc2ccccc2)CC1	D3 antag -59
O=C(Oc1cccc2cccnc12)c1cccc([N+](=O)[O-])c1	D3 antag inconclusive, a7 integrin act inconclusive
COc1ccc(CNCCCSc2ncccn2)cc1OC	D3 antag -65.0, a7 integrin act inconclusive
Cc1cc(Nc2cccc(C(F)(F)F)c2)nc2ccc(NC(=O)c3ccc(N(C)C)cc3)cc12	none (no result: B2AR arrestin, D3 antag, a7 integrin act)
Cn1c(-c2ccc(Cl)cc2)cnc1N	none
COc1ccc(N(C(=O)c2snc(C(N)=O)c2N)C(C(=O)NC2CCCC2)c2ccco2)c(OC)c1 (configuration not stated)	none
Cc1cccc(NC(=O)c2c(N)sc3c2CCC(C)C3)c1 (configuration not stated)	none (no result: B2AR arrestin, D3 antag, a7 integrin act)
CC1(Oc2cccc(F)c2)CCN(Cc2ccc(-c3ccccc3)o2)C1 (configuration not stated)	D3 antag inconclusive (no result: IDH1 R132H inh, B2AR arrestin, a7 integrin act)
Cc1ccc(Cc2nc3ccccc3nc2SCC(=O)N2CCN(c3ccccc3F)CC2)cc1	none (no result: B2AR arrestin, D3 antag, a7 integrin act)
